Reference: PubChem BioAssay (NCI)
Compounds without any hit were thinned out: in the full panel of roughly 79,000, 15% have a hit. The source made the active and inactive calls. Rule as the data show it: active = growth inhibition above about 70%; inactive = the rest. Where a SMILES comes first, the peptide text is derived from it. Bridges are numbered along the chain shown (N, C = ends). [ ]: non-standard residue; d: D form. The star is where a group is joined. PhAc = O=C(Cc1ccccc1)*

Legend:
[1] = NCI Yeast Anticancer Drug Screen. Data for the rad50 strain (AID 155);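 also: 0% = growth of vehicle-only cultures of the same strain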; settings: S. cerevisiae rad50 strain growth inhibition; at 50.0 µM; active compounds read high
Summary of the method: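 Readout: growth inhibition relative to vehicle-treated cultures. Compound exposure was carried out in a genetically defined yeast strain deficient in DNA damage repair.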

[2] = NCI Yeast Anticancer Drug Screen. Data for the mec2-1 strain (AID 157); settings: S. cerevisiae mec2-1 strain, at 50.0 µM, active compounds read high
Summary of the method: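 Compounds were applied to mec2-1 yeast cells. Their growth was then compared with that of vehicle-treated cultures to give growth inhibition.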

[3] = NCI Yeast Anticancer Drug Screen. Data for the sgs1 mgt1 strain (AID 161);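 also: 0% = growth of cultures given vehicle only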; settings: S. cerevisiae sgs1 mgt1 strain, at 50.0 µM, active compounds read high
Summary of the method: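 Growth of a repair-deficient yeast mutant was monitored after compound treatment and expressed as inhibition relative to vehicle-treated cultures.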

[4] = NCI Yeast Anticancer Drug Screen. Data for the cln2 rad14 strain (AID 165);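 also: 0% = growth equal to vehicle treated cultures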; settings: S. cerevisiae cln2 rad14 strain, at 50.0 µM, active compounds read high
Summary of the method: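 Strain: cln2 rad14 yeast, altered in cell cycle control and DNA damage repair. Read-out: growth inhibition vs vehicle.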

[5] = NCI Yeast Anticancer Drug Screen. Data for the bub3 strain (AID 167); settings: S. cerevisiae bub3 mutant strain, at 50.0 µM, active compounds read high
Summary of the method: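 Readout: yeast growth inhibition, expressed relative to vehicle-only wells. The test organism is a mutant strain from a panel with lesions in DNA repair or checkpoint genes.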

[6] = NCI Yeast Anticancer Drug Screen. Data for the mlh1 rad18 strain (AID 175); settings: S. cerevisiae mlh1 rad18 strain growth inhibition; at 50.0 µM; active compounds read high
Summary of the method: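 A repair-deficient yeast strain is exposed to test compound, and growth is scored relative to vehicle-treated controls.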

Measured: growth inhibition

CCN(CC)C(=O)C1CCN(CCC(=O)Nc2ccccc2)CC1
inactive: [1] 8.4% | [2] -7.6% | [3] 12.9% | [4] -16.1% | [5] 5.15% | [6] 7.15%

CCOC(=O)CN1C(=O)CCC1=O
inactive: [1] -6.6% | [2] 2.55% | [3] -1.2% | [4] -3.5% | [5] 1.45% | [6] -5.95%

Cc1cc(C)[n+](C)c(/C=C/c2cccc([N+](=O)[O-])c2)n1
inactive: [1] 6.55% | [2] -6.95% | [3] 4.85% | [4] 16.4% | [5] 3.4% | [6] 11.1%

Nc1ncc2c(n1)CSCC2=O
inactive: [1] -9.4% | [2] 27.7% | [3] 14.1% | [4] -2.7% | [5] 16.9% | [6] 12%

Cc1cc(-c2ccccc2)n(C(C(=O)c2ccccc2)c2ccccc2)n1 (configuration not stated)
inactive: [1] 13.8% | [2] -10.4% | [3] -0.15% | [4] -5.6% | [5] -26.7% | [6] -15.2%

CCC[CH2][Sn]([CH2]CCC)([O]C(=O)c1nccnc1N)[O]C(=O)c1nccnc1N
active: [1] 92.2% | [2] 92.5% | [3] 93% | [4] 92.2% | [5] 90.3% | [6] 88.2%

Clc1ccc(OCCSCCCCCCCCCCSCCOc2ccc(Cl)cc2)cc1
inactive: [1] -2% | [2] -3.4% | [3] 13.9% | [4] -24% | [5] -8.7% | [6] -21.1%

O=[N+]([O-])c1cccc2c(-c3nccc4c([N+](=O)[O-])cccc34)nccc12
inactive: [1] -16.9% | [2] -1.35% | [3] -19.4% | [4] -21.8% | [5] -16.2% | [6] -19%

CC(C)=NNC=N/C(C#N)=C(\N)C#N
inactive: [1] -14.3% | [2] -0.55% | [3] -17.5% | [4] 18% | [5] -9.6% | [6] -24.7%

Cc1cccc(C(=O)C(O)c2cccc(C)n2)n1 (configuration not stated)
inactive: [1] 7.75% | [2] -18.4% | [3] -1.55% | [4] 8.2% | [5] -20.3% | [6] 4.4%

CC1=NC=C(O)c2ccccc2O1
inactive: [1] 24.4% | [2] 12.4% | [3] 26.8% | [4] 15.6% | [5] 14.9% | [6] 21.4%

ClCCCCCCCCCCl
inactive: [1] 28.6% | [2] -17.4% | [3] -12.7% | [4] -9% | [5] -13.2% | [6] 2.15%

CCC(C)(O)Cc1ccccc1Cl (configuration not stated)
inactive: [1] 30.1% | [2] 24.1% | [3] 21.9% | [4] 17.1% | [5] 7.2% | [6] 11.8%

CCC1N=C(N)N=C(N)N1c1ccc(Cl)c(Cl)c1 (configuration not stated)
inactive: [1] 16.2% | [2] 11.6% | [3] 9.25% | [4] -8.7% | [5] 10.7% | [6] 37.8%

O=C(O)c1c(Br)c(Br)c(Br)c(Br)c1C(=O)Nc1ccccc1F
inactive: [1] 7% | [2] -3.3% | [3] 7.55% | [4] 20.2% | [5] 4% | [6] 12.4%

Cc1ccc2c(c1)nc(-c1ccccn1)n2CCc1ccncc1
active: [3] 77% | [4] 90.3% | [5] 92.7%
inactive: [1] 62.5% | [2] 34.1% | [6] 53.8%

O=C(Nc1ccn(C2CCC(COC(c3ccccc3)(c3ccccc3)c3ccccc3)O2)c(=O)n1)c1ccccc1 (configuration not stated)
inactive: [1] 8.05% | [2] 19.4% | [3] 27.6% | [4] -25% | [5] -26.2% | [6] 16.9%

CCCS(=O)(=O)N1CCCC1
inactive: [1] -1.25% | [2] -15.8% | [3] -2.1% | [4] -34.5% | [5] -24.4% | [6] -19.4%

CCOC(=O)N1C2C=C(C)C(ON2C(=O)c2ccccc2)C2C(C)C(=O)N21 (configuration not stated)
inactive: [1] -3.8% | [2] -10.7% | [3] -5.8% | [4] 18.1% | [5] -17.5% | [6] -13.4%

O=C1NC(=S)S/C1=C/C=C/c1ccccc1[N+](=O)[O-]
inactive: [1] 2.95% | [2] 0.85% | [3] -3.9% | [4] -16.6% | [5] 42.5% | [6] -16.6%

Cc1ccc(NC(=O)c2ccccc2)cc1
inactive: [1] 3.75% | [2] 4.7% | [3] -2.55% | [4] -16% | [5] 2.05% | [6] -0.3%

CCOC(=O)CCC(NC(=O)C(N)c1ccc([N+](=O)[O-])cc1)C(=O)NC(CCC(=O)OCC)C(=O)OCC (configuration not stated)
inactive: [1] -5.4% | [2] -7.5% | [3] 1.2% | [4] 0.5% | [5] -2.55% | [6] 4.55%

O=C(O)/C=C/C(O)C1CCCCC1 (configuration not stated)
inactive: [1] -31.1% | [2] -8.35% | [3] -0.95% | [4] -23.1% | [5] 1.05% | [6] -4.65%

COc1ccc(C#N)c(-c2ccccc2)c1
inactive: [1] -11.2% | [2] -13.2% | [3] 17.5% | [4] 3.05% | [5] -6.25% | [6] -12.3%

O=c1n(CCO)nc2n1CCCN2
inactive: [1] 7.3% | [2] 10.9% | [3] 7.2% | [4] -15.8% | [5] 7.5% | [6] 5.6%

O=C(Cc1ccccc1)N[C@@H]1COC(=O)[C@@H]2CCCN2C(=O)[C@@H]2CCCN2C1=O (PhAc-[dS]-Pro-Pro; ester 1-C)
inactive: [1] -33.4% | [2] 5.85% | [3] -17.2% | [4] 27.4% | [5] -1.7% | [6] -8.95%

Cn1c(=O)c2c(nc(Cc3ccccc3)n2CC(=O)O)n(C)c1=O
inactive: [1] 0.3% | [2] -18.1% | [3] -30.8% | [4] -6.95% | [5] -32.1% | [6] -18.9%

NC(=S)/N=C/C1=C(O)CCCC1=O
inactive: [1] 2.05% | [2] 5.95% | [3] 16.4% | [4] 17% | [5] 14% | [6] 11.2%

CCCCNC(C(=O)c1ccc(N(C)C)cc1)c1ccccc1 (configuration not stated)
inactive: [1] 3.7% | [2] -10.6% | [3] -3.1% | [4] -8.15% | [5] 2.95% | [6] -13.9%

CC1CCCCC[N+]1(C)CCO (configuration not stated)
inactive: [1] -8.5% | [2] -7.15% | [3] -6.25% | [4] -30.7% | [5] -7.85% | [6] -4.8%

C(=N\N(CCCCN(/N=C/c1ccccc1)c1ccccc1)c1ccccc1)/c1ccccc1
inactive: [1] 38.5% | [2] 11.2% | [3] 13.8% | [4] 21.8% | [5] -11.8% | [6] 23.9%

Cc1nn(-c2ccccc2)c(=O)n2c1nc1ccccc12
inactive: [1] -2% | [2] -9.5% | [3] 20.9% | [4] -43.1% | [5] 26.8% | [6] 11.9%

Cc1ccc(S(=O)(=O)OCC23CCC(C4CC42)C2CC23)cc1 (configuration not stated)
inactive: [1] -21.9% | [2] -28.5% | [3] -14.8% | [4] 4.2% | [5] -10.1% | [6] 10.4%

N#CCC(=O)N1CCCCC1
inactive: [1] -8.3% | [2] -12.1% | [3] 9.9% | [4] -3.15% | [5] 3.1% | [6] -19.8%

CCCCCCCCCCCCCCCSc1ccc2ccccc2c1
inactive: [1] -17% | [2] 1.35% | [3] -5.2% | [4] -25.2% | [5] -13.8% | [6] -13.5%

O=C(CN1C(=O)c2ccccc2C1=O)NC1(C(=O)O)CCCC1
inactive: [1] -3.25% | [2] -14% | [3] -27.9% | [4] -2.65% | [5] -30.8% | [6] -0.15%

COC(=O)C1=C(C)NC(C)=C(C(=O)OC)C1c1ccc(NC(C)=O)cc1
inactive: [1] 4.7% | [2] -3.7% | [3] 13.3% | [4] -6.25% | [5] 5.25% | [6] 10.9%

O=C1Nc2ccccc2C1=O
inactive: [1] -0.85% | [2] 11.4% | [3] -31.8% | [4] -22.5% | [5] -12.3% | [6] -50%

Cc1n[nH]c(=S)n1C
inactive: [1] -25.2% | [2] -6.05% | [3] -4.25% | [4] -23.2% | [5] 8.55% | [6] 12.8%

O=C(NO)/C(CC(=O)c1ccc(O)cc1O)=N\O
inactive: [1] 4.05% | [2] -5.5% | [3] -8.65% | [4] -0.7% | [5] -11.2% | [6] 16.9%

O=C(/C=C\c1ccc(Cl)cc1)c1ccccc1
inactive: [1] -23.1% | [2] -34.5% | [3] 15.3% | [4] -6.4% | [5] 12.7% | [6] 2.05%

CCCc1nnnn1C12CC3CC(CC(C3)C1)C2
inactive: [1] 30.6% | [2] 18.8% | [3] 2.15% | [4] 2.2% | [5] 18.3% | [6] 28.1%
